Laboratory results reported in the supplement of paper PMC7411054.
Where a name gives a salt, the structure may show the parent alone.

Experiments:
Experiment in all cases: lowest phenotypically active concentration; higher = less potent
Details in all cases: treatment time: 24 h
A549-CANX-COX4 = system: A549-CANX-COX4
How it was run: (§1)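 Phenotypic activity depended on meeting both a deviation and a reproducibility criterion. The fifteen gene-edited A549, HepG2 and WPMY1 reporter lines were treated at 0.3, 1, 3 or 9 µM for 24 h, four wells each, then imaged live with features normalised to solvent control wells. Deviation required ≥3 of 4 wells past the 95th percentile of control Euclidean distances, and reproducibility a median replicate Pearson correlation above the 95th percentile of non-replicates.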

HepG2-GM130-SQSTM1 = system: HepG2-GM130-SQSTM1
How it was run: as §1

HepG2-TP53BP1-CLTA = system: HepG2-TP53BP1-CLTA
How it was run: as §1

HepG2-TUBA1B-RELA = system: HepG2-TUBA1B-RELA
How it was run: as §1

WPMY1-ACTB-RAB5A = system: WPMY1-ACTB-RAB5A
How it was run: as §1

WPMY1-CANX-COX4 = system: WPMY1-CANX-COX4
How it was run: as §1

WPMY1-TP53BP1-CLTA = system: WPMY1-TP53BP1-CLTA
How it was run: as §1

WPMY1-TUBA1B-RELA = system: WPMY1-TUBA1B-RELA
How it was run: as §1

A549-TP53BP1-CLTA = system: A549-TP53BP1-CLTA
How it was run: as §1

HepG2-CANX-COX4 = system: HepG2-CANX-COX4
How it was run: as §1

| SMILES | lowest phenotypically active concentration (A549-CANX-COX4) [µM] | lowest phenotypically active concentration (HepG2-GM130-SQSTM1) [µM] | lowest phenotypically active concentration (HepG2-TP53BP1-CLTA) [µM] | lowest phenotypically active concentration (HepG2-TUBA1B-RELA) [µM] | lowest phenotypically active concentration (WPMY1-ACTB-RAB5A) [µM] | lowest phenotypically active concentration (WPMY1-CANX-COX4) [µM] | lowest phenotypically active concentration (WPMY1-TP53BP1-CLTA) [µM] | lowest phenotypically active concentration (WPMY1-TUBA1B-RELA) [µM] | lowest phenotypically active concentration (A549-TP53BP1-CLTA) [µM] | lowest phenotypically active concentration (HepG2-CANX-COX4) [µM] |
| --- | --- | --- | --- | --- | --- | --- | --- | --- | --- | --- |
| Nc1ncnc2[nH]nc(Nc3ccc(F)cc3)c12 | 9 | 9 | 9 | 9 | 9 | 9 | 9 | 9 | – | – |
| CC(C)n1c(/C=C/[C@@H](O)C[C@@H](O)CC(=O)O)c(-c2ccc(F)cc2)c2ccccc21 [fluvastatin] | 9 | 1 | 3 | 3 | 1 | 3 | 9 | 3 | 9 | 3 |
| COc1ccc(-c2cc(=O)c3c(O)cc(O)cc3o2)cc1O [Diosmetin] | 9 | – | – | 9 | – | 9 | 9 | 9 | – | – |
| O=C1/C(=C\c2ccncc2)CCC/C1=C\c1ccncc1 | 3 | 1 | 3 | 3 | 3 | 3 | 9 | 3 | – | 3 |
| C[C@@H](Nc1ncnc2[nH]c(-c3ccc(O)cc3)cc12)c1ccccc1 [PKI 166 hydrochloride] | 3 | – | 9 | 9 | 9 | 3 | 3 | 9 | 3 | 9 |
| Cc1nnc(-c2ccc3occ(-c4ccc(S(C)=O)cc4)c3c2)o1 (centres undefined) | 9 | 9 | – | 3 | 9 | 9 | 9 | – | 9 | 9 |
| CCCOc1ccc(CCc2nc3cc(-c4c(C)noc4C)ccc3n2CCN2CCOCC2)cc1 | 9 | – | 9 | – | – | – | – | – | – | 9 |
| N#C/C(=C/c1ccc(O)c(O)c1)C(=O)NCCCCc1ccccc1 | 9 | 9 | 9 | – | 9 | 9 | 9 | 9 | – | 9 |
| COc1ccc(-c2cnc(-c3cccc4c3-c3ccccc3C4=O)o2)cc1 | ≤ 0.3 | – | – | – | ≤ 0.3 | ≤ 0.3 | ≤ 0.3 | ≤ 0.3 | ≤ 0.3 | – |
| CC(C)(C)c1cc(C(=O)/C=C/c2ccc(C(=O)O)cc2)cc(C(C)(C)C)c1 | 9 | 9 | 9 | – | ≤ 0.3 | ≤ 0.3 | ≤ 0.3 | 3 | – | ≤ 0.3 |
| CCc1cncnc1N1CCN(Cc2nc3cc(C(F)(F)F)ccc3[nH]2)CC1 | 9 | 9 | 9 | 3 | – | – | – | 9 | – | 9 |
| CCn1c(=O)n([C@H]2CCCN(c3nccc(-c4cc5ccccc5o4)n3)C2)c2ccccc21 | 3 | – | – | – | – | 3 | – | – | 9 | – |
| CCCCOc1c(C(=O)c2c(F)cc(C)cc2F)cnc2[nH]ncc12 | ≤ 0.3 | 9 | 3 | ≤ 0.3 | ≤ 0.3 | ≤ 0.3 | – | 3 | – | – |
| COc1c(Cl)cc2c([nH]c3cnccc32)c1NC(=O)c1cccnc1C [ML 120B dihydrochloride] | 9 | – | 9 | – | – | – | – | – | – | 9 |
| OCc1cc(C(O)CNCCCCCCOCCCCc2ccccc2)ccc1O (centres undefined) [salmeterol] | 9 | 9 | 9 | 9 | 9 | 3 | 9 | 9 | – | – |
| CN1CCc2cccc3c2[C@H]1Cc1ccc(O)c(O)c1-3 [r(-)-apomorphine] | 9 | – | – | – | 9 | 9 | – | 9 | 9 | – |
| CN(C)CC(=O)Nc1ccc2[nH]c(=O)c3ccccc3c2c1 [PJ 34 hydrochloride] | 9 | 9 | 9 | 9 | 9 | 3 | – | 9 | – | 9 |
| C=C1C(=O)O[C@@H]2[C@H]3O[C@]3(C)CCC=C(C)CC[C@@H]12 [Parthenolide] | 9 | 3 | – | – | 9 | 9 | – | 9 | – | 9 |
| C=C1CC[C@@H]2[C@](C)(CO)[C@H](O)CC[C@@]2(C)[C@@H]1C/C=C1/C(=O)OC[C@H]1O [Andrographolide] | 9 | 1 | 3 | 3 | – | – | – | 9 | – | 3 |
| Cn1cc(C2=C(c3ccc(Cl)cc3Cl)C(=O)NC2=O)c2ccccc21 | – | 1 | ≤ 0.3 | – | – | 1 | ≤ 0.3 | – | ≤ 0.3 | – |
| CCCNCC(O)COc1ccccc1C(=O)CCc1ccccc1 (centres undefined) [propafenone] | – | – | – | 9 | 9 | 9 | 3 | – | 9 | – |
| CCCCOc1cc(C(=O)NCCN(CC)CC)c2ccccc2n1 [cinchocaine] | – | – | 9 | – | 9 | – | – | – | 9 | – |
| NS(=O)(=O)c1nn2cc(-c3ccccc3)nc2s1 | – | 9 | – | 9 | 9 | – | 9 | 9 | 9 | 9 |
| O=C(NOCC1CC1)c1ccc(F)c(F)c1Nc1ccc(I)cc1Cl | – | ≤ 0.3 | ≤ 0.3 | ≤ 0.3 | – | – | – | – | ≤ 0.3 | 1 |
| COc1ccc(CCNCc2ccc(OCc3ccc(Cl)nc3)c(OC)c2)cc1OC [SBE 13 hydrochloride] | – | – | 9 | 9 | 9 | 9 | 9 | 9 | 9 | – |
| CC/C(=C(\CC)c1ccc(O)c(CN(CC)CC)c1)c1ccc(O)c(CN(CC)CC)c1 | – | 1 | ≤ 0.3 | 1 | 1 | 1 | 9 | 9 | 1 | – |
| O=C(O)Cc1cccc(OCCCN(Cc2cccc(C(F)(F)F)c2Cl)CC(c2ccccc2)c2ccccc2)c1 [GW 3965 hydrochloride] | 9 | – | – | 9 | – | – | – | – | – | 9 |
| Cc1noc(C)c1Cn1cc(C#N)c2cc(Oc3ccc(NC(=O)[C@@H]4CCCN4)cc3)ccc21 | – | 9 | 9 | 9 | 9 | 9 | 9 | 9 | 9 | – |

| SMILES | lowest phenotypically active concentration (A549-CANX-COX4) [µM] | lowest phenotypically active concentration (HepG2-GM130-SQSTM1) [µM] | lowest phenotypically active concentration (HepG2-TP53BP1-CLTA) [µM] | lowest phenotypically active concentration (HepG2-TUBA1B-RELA) [µM] | lowest phenotypically active concentration (WPMY1-ACTB-RAB5A) [µM] | lowest phenotypically active concentration (WPMY1-CANX-COX4) [µM] | lowest phenotypically active concentration (WPMY1-TP53BP1-CLTA) [µM] | lowest phenotypically active concentration (WPMY1-TUBA1B-RELA) [µM] | lowest phenotypically active concentration (A549-TP53BP1-CLTA) [µM] | lowest phenotypically active concentration (HepG2-CANX-COX4) [µM] |
| --- | --- | --- | --- | --- | --- | --- | --- | --- | --- | --- |
| COc1cc2ncnc(Nc3ccc(Cl)cc3F)c2cc1OC | – | – | – | – | – | – | – | – | 3 | – |
| O=C(O)C[C@H](O)C[C@H](O)/C=C/c1c(C2CC2)nc2ccccc2c1-c1ccc(F)cc1 [Pitavastatin calcium] | – | 1 | 1 | 1 | ≤ 0.3 | 1 | 1 | 1 | 9 | 1 |
| COc1cc(N2CCC(N)CC2)ccc1Nc1ncc(Cl)c(-c2c[nH]c3ccccc23)n1 | – | 3 | 3 | 1 | 1 | 1 | ≤ 0.3 | 1 | 3 | 1 |
| Clc1ccccc1C(c1ccccc1)(c1ccccc1)n1ccnc1 [Clotrimazole] | – | – | – | – | – | 9 | – | – | 9 | 9 |
| Cc1cc(Nc2ccc(NC(=O)c3ccc(Nc4ccnc5ccccc45)cc3)cc2)nc(N)n1 | – | 1 | 3 | 3 | 3 | – | 3 | 3 | 9 | – |
| CC(C)COCC(CN(Cc1ccccc1)c1ccccc1)N1CCCC1 (centres undefined) [bepridil] | – | 9 | 9 | 9 | – | 9 | 9 | – | 9 | 9 |
| COc1c(C=O)c(O)cc2c1C(=O)c1ccccc1C2=O [Damnacanthal] | – | 9 | 9 | – | 9 | 9 | 9 | 9 | 3 | – |
| Cc1noc(C)c1-c1ccc2c(c1)nc(CCc1ccc(OCCCN(C)C)cc1)n2CCN1CCOCC1 | – | 9 | 9 | 9 | 9 | 9 | 9 | 9 | 9 | 9 |
| O=S(=O)(c1cccc2cnccc12)N1CCCNCC1 [fasudil] | – | 3 | 3 | 9 | 3 | 3 | – | 9 | 9 | 3 |
| CC(C)OC(=O)c1cc2c(OCC(O)CNC(C)(C)C)cccc2[nH]1 (centres undefined) | – | – | 3 | 9 | 3 | 9 | 9 | 9 | 9 | – |
| CN1[C@@H]2CC[C@H]1C[C@@H](OC(c1ccccc1)c1ccccc1)C2 [benztropine] | – | – | 9 | 9 | – | 9 | – | 9 | 9 | 9 |
| COc1ccccc1OCCNCC(O)COc1cccc2[nH]c3ccccc3c12 (centres undefined) [Carvedilol] | – | 9 | 9 | 9 | 9 | 9 | 9 | 9 | 9 | 9 |
| Cc1ccc(NC(=O)c2cccc(N(C)C)c2)cc1NC(=O)c1ccc(O)cc1 | – | – | – | – | 9 | – | – | – | 3 | – |
| C[C@]1(O)C[C@@H](c2nc(-c3ccc4ccc(-c5ccccc5)nc4c3)c3c(N)nccn32)C1 [linsitinib] | – | 9 | 9 | 9 | 9 | 9 | 9 | – | 9 | 9 |
| COc1ccc(CNC(=O)Nc2ncc([N+](=O)[O-])s2)cc1 | – | – | – | – | – | 9 | 9 | – | 9 | – |
| COc1cc(OC)c2cc(-c3ccncc3)cnc2c1 [DMPQ dihydrochloride] | – | – | – | – | – | 9 | 9 | – | 9 | 9 |
| CNCCC(Oc1ccc(C(F)(F)F)cc1)c1ccccc1 (centres undefined) [fluoxetine] | – | – | 9 | 3 | – | – | – | – | 9 | – |
| Cc1ccc(NC2=CC(=O)c3sc(C)nc3C2=O)cc1 [Ryuvidine] | – | 3 | 3 | – | 1 | 3 | – | 1 | 1 | – |
| C[C@H]1Oc2cc(cnc2N)-c2c(nn(C)c2C#N)CN(C)C(=O)c2ccc(F)cc21 | – | 3 | 3 | ≤ 0.3 | – | – | 9 | – | 3 | 3 |
| CSc1ccc2c(c1)N(CCC1CCCCN1C)c1ccccc1S2 (centres undefined) [thioridazine] | – | 9 | 9 | 9 | 9 | 9 | 9 | 9 | 9 | 9 |
| CCCS(=O)(=O)Nc1ccc(F)c(C(=O)c2c[nH]c3ncc(Cl)cc23)c1F | – | ≤ 0.3 | 1 | 9 | – | – | – | – | 1 | 1 |
| NC(=O)c1cccc(-c2cc(Nc3ccc(OC(F)(F)F)cc3)ncn2)c1 | – | 9 | – | – | 3 | – | 9 | – | 9 | – |
| O=C(O)[C@@H]1[C@H]2C[C@H]3c4[nH]c5ccccc5c4CCN3C[C@@H]2CC[C@@H]1O [Yohimbinic acid monohydrate] | – | – | – | – | 9 | 9 | 9 | 9 | 9 | – |
| N#C/C(=C(/N)Sc1ccc(N)cc1)c1ccccc1C(F)(F)F | – | 9 | 3 | 9 | – | – | 9 | – | 1 | 3 |
| O[C@H](CNC[C@H](O)[C@@H]1CCc2cc(F)ccc2O1)[C@@H]1CCc2cc(F)ccc2O1 [nebivolol] | – | – | 9 | 3 | 3 | 9 | 9 | 3 | – | – |
| COc1cc(NC(=O)c2cccc(-n3cc(NC(=O)Nc4cccc(C)c4)cn3)c2)cc(OC)c1OC | – | – | – | – | – | – | – | 9 | – | – |
| Fc1ccc([C@@H]2CCNC[C@H]2COc2ccc3c(c2)OCO3)cc1 [paroxetine] | – | 9 | 9 | 3 | 9 | 9 | 9 | 9 | – | – |
